This passage reports Potency results from PubChem BioAssay (NCATS).

Values joined by “and” are separate entries in the source; they are usually repeats but may differ in a detail not shown here. Equal entries are not always repeated. Results filed as inconclusive are left out. A call without a number means that no potency is given here. Active and inactive are the calls of the source. Calls follow the shape of the dose curve; as a rule, active = well fitted inhibition curve with a large enough effect; inconclusive = small, poorly fitted or top-dose-only effect; inactive = flat fitted curve, though single readings scatter.
Potency is read from the fitted curve at half-maximal effect.

Sequence of Voltage-gated inwardly rectifying potassium channel KCNH2 (Homo sapiens) (Q12809 whole entry, looked up): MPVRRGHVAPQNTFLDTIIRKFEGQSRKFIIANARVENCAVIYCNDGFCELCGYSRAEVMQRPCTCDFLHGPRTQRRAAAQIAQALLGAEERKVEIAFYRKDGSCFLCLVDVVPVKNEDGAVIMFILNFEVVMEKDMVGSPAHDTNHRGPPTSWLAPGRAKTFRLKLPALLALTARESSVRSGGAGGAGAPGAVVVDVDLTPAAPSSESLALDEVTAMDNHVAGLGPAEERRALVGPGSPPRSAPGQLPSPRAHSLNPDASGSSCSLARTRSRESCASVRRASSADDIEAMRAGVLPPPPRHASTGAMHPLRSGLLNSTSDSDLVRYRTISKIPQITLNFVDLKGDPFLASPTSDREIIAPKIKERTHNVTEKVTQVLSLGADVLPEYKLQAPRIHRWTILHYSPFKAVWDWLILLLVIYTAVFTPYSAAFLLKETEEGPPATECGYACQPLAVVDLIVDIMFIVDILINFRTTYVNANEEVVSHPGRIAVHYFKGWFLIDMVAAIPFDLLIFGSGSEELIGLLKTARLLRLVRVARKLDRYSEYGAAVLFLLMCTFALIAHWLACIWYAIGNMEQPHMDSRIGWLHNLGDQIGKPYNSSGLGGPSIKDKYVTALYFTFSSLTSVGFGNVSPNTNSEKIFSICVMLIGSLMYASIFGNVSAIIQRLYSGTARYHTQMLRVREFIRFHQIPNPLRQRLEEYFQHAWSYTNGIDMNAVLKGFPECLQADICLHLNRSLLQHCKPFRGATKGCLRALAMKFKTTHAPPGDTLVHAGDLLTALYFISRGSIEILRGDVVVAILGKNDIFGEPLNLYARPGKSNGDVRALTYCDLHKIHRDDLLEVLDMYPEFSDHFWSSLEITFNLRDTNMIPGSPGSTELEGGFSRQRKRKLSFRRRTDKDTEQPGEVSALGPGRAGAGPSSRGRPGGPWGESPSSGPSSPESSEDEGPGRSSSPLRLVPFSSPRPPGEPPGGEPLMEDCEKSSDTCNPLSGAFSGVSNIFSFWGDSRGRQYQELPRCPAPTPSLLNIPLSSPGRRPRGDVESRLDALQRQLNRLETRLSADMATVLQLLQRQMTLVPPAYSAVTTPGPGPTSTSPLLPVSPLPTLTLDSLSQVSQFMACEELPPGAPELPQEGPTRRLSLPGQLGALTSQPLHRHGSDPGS

This test has as its target Voltage-gated inwardly rectifying potassium channel KCNH2 (Homo sapiens) (UniProt Q12809). Briefly: qHTS Assay for Small Molecule Inhibitors of the Human hERG Channel Activity (AID 588834).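 Also: lower thallium flux fluorescence means stronger hERG block; nearly all actives have a fitted effect of over 50% in size.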 The settings on record: U2OS BacMam hERG, FluxOR thallium flux fluorescence; series mostly up to 46.1 µM. The gist of the method:
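U2OS cells transduced with hERG via BacMam (MOI ~100), plated 2000/well, loaded with FluxOR thallium dye, compound ~10 min, then stimulation buffer; fluorescence decrease read kinetically; AC50 from Hill fits.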
Background: qHTS replaces the single test concentration by a dilution series.
In the case of `NC(=O)NC(=O)Cc1ccccc1`, the Potency result is “inactive”.

For `NCC(=O)CCC(=O)O`, the Potency entry was “inactive”. Take `O=C(O)CC(O)C(=O)O` (stereo not drawn): the Potency result is “inactive”. Regarding `CCCn1cnc2c1c(=O)n(CCCCC(C)=O)c(=O)n2C`, the Potency result was “inactive”.

For `O=S(=O)(O)c1cc(I)c(O)c2ncccc12`, the Potency result was “inactive”. For `O=C(O)c1ccccc1-c1ccc(C(F)(F)F)cc1`, the Potency result was “inactive”. For the compound `COc1ccc(S(=O)(=O)Nc2nnc(CC(C)C)s2)cc1`, the Potency entry is “inactive”. On to `OCc1cc(C(O)CNCCCCCCOCCCCc2ccccc2)ccc1O` (stereo not drawn), for which the Potency is 4.47 µM (active) and 3.55 µM (active).

Regarding `N[C@@H](CSCCCO)C(=O)O`, the Potency entry was “inactive”. With `Cc1cc(C(C#N)c2ccc(Cl)cc2)c(Cl)cc1NC(=O)c1cc(I)cc(I)c1O` (stereo not drawn), the Potency result was “inactive”. As for `O=c1cc[nH]c(=S)[nH]1`, the Potency result was “inactive”. `CCCCOc1cc(C(=O)OCCN(CC)CC)ccc1N`: the Potency is 4.47 µM (active).

For `CC(=O)Nc1ccc(/C=N/NC(N)=S)cc1`, the Potency result is “inactive”. On to `Cc1cccc(C)c1NC(=O)CN(CC(=O)O)CC(=O)O`, for which the Potency result was “inactive”.

Turning to `COc1cc(C(=O)N2CCOCC2)cc(OC)c1OC`, the Potency result was “inactive”. As to `CN1CCCCC1CCN1c2ccccc2Sc2ccc(S(C)=O)cc21` (stereo not drawn), the Potency result was “inactive”. Take `O=C(O)c1ccccc1O`: the Potency result was “inactive”.

As for `O=C1OC(OC(=O)c2cccnc2Nc2cccc(C(F)(F)F)c2)c2ccccc21` (stereo not drawn), the Potency entry was “inactive”. With `CCCCc1ncc(/C=C(\Cc2cccs2)C(=O)O)n1Cc1ccc(C(=O)O)cc1`, the Potency result is “inactive”. Regarding `CSc1ccc2c(c1)C(N1CCN(C)CC1)Cc1ccccc1S2` (stereo not drawn), the Potency was 2.24 µM (active).

On to `Cc1cc2c(cc1S(N)(=O)=O)S(=O)(=O)CCC2`, for which the Potency result was “inactive”. As for `O=C(CCCN1CCN(c2ccccn2)CC1)c1ccc(F)cc1`, the Potency is 5.01 µM (active).

For `CCC(=O)Nc1ccc(O)cc1`, the Potency entry is “inactive”.
